# NPC1 prom act: activates the NPC1 promoter; Huh7 NPC1 promoter luciferase reporter, 24 h; Potency, µM (top dose mostly 9.22 µM), hits mostly activators; 320,000 tested, 2.4% active; further: nearly all actives have a fitted effect of over 60% in size
#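 Huh7 reporter cells (NPC1 promoter driving luciferase) are dosed with compound for 24 h at 37 °C, 5% CO2; luciferase detection reagent is then added and luminescence measured after 10 min at ambient temperature.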
# SMN2 splice enh: enhancers of SMN2 splice variant expression. 210,000 tested, 2.8% active. AID 1458. HEK293 SMN2-luciferase splicing reporter, luminescence, 30-36 h. Potency, µM (doses to about 46.1 µM), actives largely listed as activators; further: nearly all actives have a fitted effect of over 55% in size
#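 HEK293 cells carry an SMN2 […]–luciferase reporter in which exon 7 inclusion puts luciferase in frame. Cells were plated 10-12 h before compound addition, then incubated 30-36 h at 37C. ONE-Glo luminescence was read; sodium butyrate at 4.5 mM final served as control.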
# ELG1 repair inh: inhibitors of ELG1-dependent DNA repair in HEK293T cells. HEK293T ELG1-luciferase reporter, luminescence, 16 h; DNA damage induced by 5-fluorouridine. Potency, µM (doses to about 46.1 µM), actives largely listed as inhibitors. 330,000 tested, 2.3% active. AID 504467; further: nearly all actives have a fitted effect of over 55% in size
#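 DMSO vehicle served as the neutral condition. Each well held 2,000 cells given 5-fluorouridine plus compound; after 16 hr at 37 °C/5% CO2, ONE-Glo was added and luciferase measured 30 min later.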
# Rab9 prom act: activators of Rab9 promoter; 320,000 tested, 2.8% active; Huh7 Rab9 promoter-luciferase reporter, luminescence, 24 h; Potency, µM (doses to about 9.22 µM), hits mostly activators; further: nearly all actives have a fitted effect of over 60% in size
#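 Huh7 cells stably carrying a Rab9 promoter-luciferase reporter, 1500 cells per well in OP-MEM I with 10% FBS, treated with compound 24 hours at 37C. Luciferase activity read by luminescence after 10 minutes with Amplite reagent.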
# ELG1 genotox: genotoxicity induction in ELG1-luciferase HEK293T cells; HEK293T ELG1-luciferase reporter, luminescence, 16 h; Potency, µM (titrated, usually from 46 µM), hits mostly activators; 330,000 tested, 1.3% active; AID 504466; further: nearly all actives have a fitted effect of over 60% in size
#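 Cells (2,000/well) expressing the ELG1-luciferase fusion are dosed by pin tool and kept 16 hr at 37 °C, 5% CO2. Signal comes from ONE-Glo luciferase reagent after 30 min at room temperature.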
# FLuc modulator: counter-screen for miR-21 project: firefly luciferase inhibitors or activators; Potency, µM (series often up to 57.5 µM), hits mostly inhibitors; P08659; purified FLuc, Km substrates, luminescence inhibition; 360,000 tested, 6.9% active; further: nearly all actives have a fitted effect of over 55% in size
# Target sequence (P08659 whole entry, looked up): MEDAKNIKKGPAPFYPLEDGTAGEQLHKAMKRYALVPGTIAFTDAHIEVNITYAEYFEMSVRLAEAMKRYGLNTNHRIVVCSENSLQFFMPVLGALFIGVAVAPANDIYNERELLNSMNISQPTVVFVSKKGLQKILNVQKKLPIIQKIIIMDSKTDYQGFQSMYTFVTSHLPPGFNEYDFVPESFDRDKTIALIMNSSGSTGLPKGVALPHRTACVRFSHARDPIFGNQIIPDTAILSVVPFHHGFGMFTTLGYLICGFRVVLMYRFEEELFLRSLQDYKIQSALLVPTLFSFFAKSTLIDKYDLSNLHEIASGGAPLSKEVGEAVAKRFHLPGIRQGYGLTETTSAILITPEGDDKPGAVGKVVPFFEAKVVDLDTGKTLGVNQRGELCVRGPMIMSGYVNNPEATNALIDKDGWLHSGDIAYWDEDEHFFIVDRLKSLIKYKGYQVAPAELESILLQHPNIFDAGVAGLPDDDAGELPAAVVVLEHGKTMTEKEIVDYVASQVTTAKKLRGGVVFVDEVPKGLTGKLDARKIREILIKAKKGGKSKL
#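 Purified P. pyralis luciferase, 10 nM final, with Km-level 10 uM D-luciferin and 10 uM ATP in 50 mM Tris acetate pH 7.5, 10 mM Mg acetate, 0.01% Tween-20, 0.05% BSA; 6-point qHTS titration about 60 µM downward; luminescence read.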
# Numbers stand for hits; . = inactive; ? = inconclusive; / = not tested or not shown; [ ] = another dose, or the depositor's remark. Sampled rows, rich in hits. Any-hit rate of the full collection: about 9.2%. The call rests on the fitted dose curve; in most records, active means well fitted curve in the direction sought with a large enough effect; inconclusive means small, poorly fitted or top-dose-only effect, or another doubt; inactive means no such curve, though single readings can be large; an effect the other way counts as inactive or inconclusive.
SMILES,NPC1 prom act,SMN2 splice enh,ELG1 repair inh,Rab9 prom act,ELG1 genotox,FLuc modulator
COc1ccc(NC(=O)CN(C)C(=O)c2ccc(-c3ccccc3Cl)o2)cc1,.,/,.,.,.,23.9µM
Cc1ccn2cc(-c3cc4ccccc4oc3=O)nc2c1,0.32µM,/,?,0.28µM,0.46µM,0.43µM
CCN(CC)S(=O)(=O)c1cc(NC(=O)Cc2n[nH]c(=O)c3ccccc23)ccc1C,.,/,21µM,.,.,.
O=C(CSc1nnc(C2CC2)n1CC1CCCO1)Nc1cccc(Cl)c1 (configuration not stated),.,/,.,.,.,.
c1ccc(-c2cc3nccc(-c4ccccn4)n3n2)cc1,2.51µM,/,?,2.24µM,?,9.53µM
O=C(COc1ccc(S(=O)(=O)NC2CCCCC2)cc1)N1CCN(c2ccc(F)cc2)CC1,.,.,9.2µM,.,.,.
CC(C)CN1C(=O)c2ccc(C(=O)Nc3ccc(OCC(=O)O)cc3)cc2C1=O,.,/,.,.,.,6.75µM
CCCNC(=O)c1ccc(COc2ccc(C(C)(C)C)cc2)o1,.,/,.,.,.,?
Cc1cc2nc(-c3cccc(NC(=O)COc4ccc(C(C)C)cc4)c3)oc2cc1C,/,.,/,/,/,1.51µM
COCCCNC(=O)c1cc(S(=O)(=O)NCCCN2CCCC2=O)ccc1Cl,/,/,.,/,.,/
COc1cccc(OCc2cc(C(=O)N(C)CCC3CCCCO3)no2)c1 (configuration not stated),?,/,?,?,.,?
O=C(COc1ccc(Br)cc1Br)NC1CCS(=O)(=O)C1 (configuration not stated),.,/,?,.,.,.
CC1CCCCC1NC(=O)C1CCC(CNS(=O)(=O)c2ccccc2)CC1 (configuration not stated),.,/,?,.,.,.
O=C(NC1=NCCS1)c1ccccc1Cl,.,/,.,.,.,.
O=C1C(c2ccccc2)=[N+]([O-])c2ccccc21,.,/,?,.,?,12µM
Cc1ccc(NC(=O)CSCC(=O)NCc2cccc(C(F)(F)F)c2)cc1,.,/,.,.,.,.
Cc1ccc(-c2cc(C(F)F)n3ncc(C(=O)N4CCCCC4c4cccnc4)c3n2)cc1 (configuration not stated),.,.,18µM,.,.,.
Nc1n[nH]c(=S)n1/N=C1/C(=O)Nc2ccccc21,.,.,.,.,.,15µM
O=C(N/N=C/c1cccnc1)c1ccc(F)cc1,.,/,?,?,.,13µM
COC(=O)[C@@H]1CCCN1C(=O)c1ccc(OC2CCN(Cc3ccccn3)CC2)cc1,.,/,?,.,.[9.26 µM],.
Cc1cnc(NC(=O)COc2ccccc2)s1,2µM,11.2µM,?,2.24µM,?,10.7µM
Cc1cc(Nc2cccc(Cl)c2)c2ccccc2n1,.,/,?,.,.,.
Cc1cc(C)cc(-n2c(C)cc(/C=N/NC(=O)c3ccncc3)c2C)c1,.,.,.,.,.,.
O=C(O)c1ccc(/C=N/N2CCN(c3ccccc3)CC2)cc1,1.12µM,/,?,1.41µM,.,4.26µM
COc1ccc(-n2c(-c3ccc(C)cc3)cc3c2CC(C)(C)CC3=O)c(OC)c1,/,.,/,/,/,.
SMILES,NPC1 prom act,SMN2 splice enh,ELG1 repair inh,Rab9 prom act,ELG1 genotox,FLuc modulator
C=CCn1c(C)cc(C(=O)CSc2nc3ccccc3o2)c1C,0.63µM,?,?,?,1.6µM,1.9µM
COc1ccc(-n2c(=S)[nH]c3cc(C(=O)Nc4ccccc4OC)ccc3c2=O)c(OC)c1,.,/,16.4µM,.,.,.
COC(=O)c1ccn(-c2nc(-c3ccc(Cl)cc3)cc(C(F)(F)F)n2)n1,/,.,/,/,/,.
CCCOc1ccccc1C1NC(=O)NC(C)=C1C(=O)OCCOC (configuration not stated),.,?,.,.,.,.
CN(C)c1ccc(NC(=O)C(=O)NCCOc2ccccc2)cc1,.,.,.,.,.,.
O=C(OCC(=O)N(CCc1ccccc1)Cc1ccccc1)c1cc(S(=O)(=O)N2CCOCC2)ccc1F,.,/,.,.,.,.
O=C(NCc1cccc(Cl)c1)c1ccc(NC(=O)N2CCSc3ccccc32)cc1,/,.,/,/,/,.
O=C(/C=C/c1c(F)cccc1Cl)c1ccc(F)cc1,.,.,?,.,.,6.75µM
CCCc1nnc(NC(=O)c2cc3ccccc3o2)s1,3.55µM,/,?,3.98µM,.,13.5µM
COc1ccc(/C=N/NC(=O)c2nc(-c3ccccc3)n(-c3ccccc3)n2)cc1OC,.,.,13µM,.,.,17µM
Cc1ccc(C(=O)Cn2cnc3ccccc3c2=O)cc1C,/,?,/,/,/,19µM
CCOc1ccc(CCNC(=O)CCSCc2cccc(Cl)c2)cc1OCC,/,/,/,/,/,.
CCc1ccc(/C=N/NC(=O)Cc2cccn2C)cc1,?,/,?,?,.,24µM
c1cncc(CNc2cccc(-c3nc4ccccc4[nH]3)c2)c1,2.8µM,0.89µM,?,2.5µM,?,7.6µM
COC(=O)Cn1c(=NC(=O)c2cccc(OC)c2)sc2cc(OC)ccc21,.,.,?,.,.,3µM
N/C(=N\OC(=O)c1cccc(Br)c1)c1ccccn1,3.5µM,/,?,4µM,?,0.43µM
O=S(=O)(c1ccc2c(c1)OCCO2)N1CCN(S(=O)(=O)c2ccc3c(c2)OCCO3)CC1,0.35µM,/,/,0.4µM,/,0.6µM
O=C(Nc1ccc2ccccc2n1)c1ccccc1Cl,0.708µM,/,?,0.562µM,?,1.35µM
O=C(O)c1cc2c(=O)c3ccccc3oc2nc1C(F)(F)F,.,/,.,.[1.84 µM],.,.
COc1ccc(NC(=O)C2CCCN(S(=O)(=O)c3ccc(Cl)cc3)C2)cc1 (configuration not stated),/,.,/,/,/,.
Cc1ccc(NC(=O)CSc2nnc(-c3cccnc3)n2-c2ccc(C)cc2)cc1,.,.,?,.,.,.
CCN(CC)c1ccc(/C=C2\SC(=O)N(C(C)C)C2=O)o1,.,/,?,.,.,19µM
CC[C@@]1(C(=O)OC)N[C@H](CN(C)S(=O)(=O)c2ccc(C(C)(C)C)cc2)[C@@H]2C(=O)N(Cc3ccccc3)C(=O)[C@@H]21,/,/,.,/,.,/
COc1ccc(Cl)cc1NC(=O)CSc1c2c(nc3ccccc13)CCC2,/,.,/,/,/,.
COc1ccc(C(=O)NCCn2cc(SCC(=O)NCc3ccco3)c3ccccc32)cc1,.,.,?,?,.,17µM
CCOC(=O)C1CCN(C(=O)c2ccc3c(c2)NC(=O)/C(=C/c2ccccc2)S3)CC1,.,/,.,.,.,.
O=C(C[n+]1cn(C(F)F)c2ccccc21)c1ccc(OC(F)F)cc1,?,?,?,?,16.4µM,?
Cc1ccc2c(c1)N(C(=O)NCc1ccccc1)CCO2,/,/,/,/,/,.
O=C(c1ccco1)N1CCN(c2nc3ccccc3c(=O)n2-c2ccccc2)CC1,.,.,20.6µM,.,.,.

# Assay outcomes deposited in PubChem by National Center for Advancing Translational Sciences (NCATS).
